The target in the experiment is Tumor necrosis factor receptor superfamily member 10B (Homo sapiens) (UniProt O14763). Description: viability loss of caspase-8 NB7 cells with TRAIL – with/without TRAIL, luminescence panel, confirmation (AID 651596). Particulars: NB7 neuroblastoma + caspase-8, TRAIL sensitization, NB7 Caspase-8, with TRAIL, mean of runs, at 10 µM, stronger effect = higher value.
Chain of Tumor necrosis factor receptor superfamily member 10B (Homo sapiens) (O14763 whole entry, looked up): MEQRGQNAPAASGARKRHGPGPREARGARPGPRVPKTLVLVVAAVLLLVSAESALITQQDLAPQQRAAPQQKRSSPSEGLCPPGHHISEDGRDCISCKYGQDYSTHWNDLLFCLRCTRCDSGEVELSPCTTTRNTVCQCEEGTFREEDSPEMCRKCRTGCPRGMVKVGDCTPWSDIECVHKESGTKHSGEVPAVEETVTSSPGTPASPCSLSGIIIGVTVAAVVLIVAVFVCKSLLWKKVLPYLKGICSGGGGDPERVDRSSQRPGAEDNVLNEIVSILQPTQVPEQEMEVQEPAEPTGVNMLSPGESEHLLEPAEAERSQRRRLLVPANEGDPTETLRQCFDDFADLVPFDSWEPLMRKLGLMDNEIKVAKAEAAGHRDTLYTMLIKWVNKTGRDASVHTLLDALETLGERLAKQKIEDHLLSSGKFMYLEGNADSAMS
Consider `CN(C)S(=O)(=O)c1ccc(C(=O)Nc2nnc(SCC(=O)N3CCOCC3)s2)cc1`, for which the activity was determined as 62.7%. As for `CCOc1ccc(-c2nc(-c3cccnc3)no2)cc1`, the activity came to 53.3%. Consider `Cc1ccc(C(=O)Nc2ccc3c(c2)CCC3)cc1`, for which the activity amounted to 78.7%. As to `Cc1ccccc1NC(=O)Cc1nc(COC(=O)c2ccc(S(C)(=O)=O)c([N+](=O)[O-])c2)cs1`, the activity was 80.5%. For the molecule `Cc1cc(N/N=C\c2ccccc2)nc(-c2ccccc2O)n1`, the activity amounted to 41.2%. Turning to `CCC(=O)Nc1cc2nn(-c3ccccc3)nc2cc1Cl`, the activity came out at 67.5%. Next, `Cc1ccc2nc(-c3ccc(NC(=O)COC(=O)c4ccc([N+](=O)[O-])o4)cc3)sc2c1`: 70.1%.

Take `CCCOc1ccc(-c2cn3ccccc3n2)cc1[N+](=O)[O-]`: the activity turned out to be 57%. As for `CC(=O)CSc1nc2cc3c(cc2cc1C#N)OCCO3`, the activity turned out to be 49.6%.

Take `CC1(C)Cc2c(sc(NC(=O)COc3cccc4ccccc34)c2C#N)C(C)(C)N1`: the activity is 85.3%.

On to `CCC(C)c1ccc(-c2cc(C(=O)OCC(=O)Nc3cc(C)on3)c3ccccc3n2)cc1` (stereo not given), for which the activity is 85.1%. Turning to `Cc1nnc(NC(=O)c2nc(S(=O)(=O)Cc3ccccc3)ncc2Cl)s1`, the activity worked out at 94.5%. Next, `O=c1[nH]c(/C(=N\O)c2ccccc2)no1`: 88.8%. `N#Cc1ccccc1NC(=O)COC(=O)/C=C/c1cn(-c2ccccc2)nc1-c1ccc(Cl)cc1`: the activity was 39.5%. With `COc1ccc(/C=C/C(=O)c2ccc([N+](=O)[O-])o2)cc1`, the activity was 35.2%.

In the case of `COc1cc2sc3ccc(C#CC4(O)CCCCC4)cc3c(=O)c2cc1OC`, the activity came to 71.4%. For the molecule `CCc1ccc2nc(N(CCCN(C)C)C(=O)c3ccc(S(=O)(=O)N4CCc5ccccc5C4)cc3)sc2c1`, the activity was found to be 68.4%. Regarding `C/C(=N\NC(=O)c1ccccc1O)c1cccs1`, the activity turned out to be 68.1%. Take `CCC(COC)Oc1cc(NCc2ccccc2)c2ncn(C(C)C)c2c1` (stereo not given): the activity is -8.03%.

With `CCOc1ccc(N=Cc2c(C)[nH]n(-c3nc4ccccc4[nH]3)c2=O)cc1`, the activity came to 87.4%. For `O=C(Nc1cccc(O)c1)c1cc(-c2ccccc2Cl)on1`, the activity was 82.2%. On to `CSc1nc2ccc(NC(=O)c3ccccn3)cc2s1`, for which the activity amounted to 83.2%. The same measure for `Cc1ccnc(NC(=O)c2sc3ccccc3c2Cl)c1`: 91.6%; for `c1csc(-c2nnc(-c3ccc(N4CCOCC4)cc3)o2)c1`: 56.9%; for `CCOC(=O)c1sc2nc(-c3ccccc3)ccc2c1N`: 76.1%. Next, `O=C(Nc1ccc(NC(=O)C2CC2)cc1)c1ccco1`: 44%; `CCCCN(CC)CCCNC(=O)C1c2ccccc2C(=O)N(C)C1c1cn(C)c2ccccc12` (stereo not given): 71.8%; `Cc1cc(C(=O)Cn2nnc3ccccc3c2=O)c(C)n1Cc1cccs1`: 65.1%. Next, `CC(C)N(CC(=O)Nc1ccc(Cl)cc1C(F)(F)F)C(=O)CCl`: 99.4%; `CCOc1ccc(OCC(=O)Nc2cccc(S(=O)(=O)NC3=NCCC3)c2)cc1`: 68.9%. As for `O=C(c1cc(-c2ccc(Cl)cc2Cl)on1)N1CCOCC1`, the activity came out at 53.3%.

Turning to `CCCCCCCN(C(=O)CCl)c1ccccc1C`, the activity came out at 99.6%. For the molecule `O=C(Nc1ccc2c(c1)nc1n2CCSC1)c1ccco1`, the activity is 77.4%. As to `c1c2c(cc3sc(N4CCCCC4)nc13)OCO2`, the activity came out at 56%. On to `NC(=O)c1ccsc1NC(=O)c1ccc2c(c1)CCCC2`, for which the activity is 89.5%. On to `Cc1occc1C(=O)O/N=C(\N)c1ccc(Cl)cc1`, for which the activity worked out at 81.6%. Turning to `Cc1cccc(/C(N)=N/OC(=O)c2cccc3ccccc23)c1`, the activity is 89.5%. Next, `Cc1cc(C)c(C#N)c(SCc2nc3ccccc3c(=O)[nH]2)n1`: 82.8%. Consider `O=C(Nc1ccc(-c2cn3ccccc3n2)cc1)c1cccs1`, for which the activity worked out at 76.2%. For `COc1ccc(C(=O)Nc2nc3ccccc3[nH]2)cc1`, the activity was 96.3%.
